We go through two compounds from ChEMBL document CHEMBL1961873, “Compounds: GSK PKIS; Assays: Nanosyn kinase panel” (2012).

The target in assay [1] is Protein kinase C gamma type (Homo sapiens) (UniProt P05129). To be noted: at 1 µM.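 Note: each value is an averaged percent inhibition of the enzyme.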
The target of assay [2] is T1, Protein kinase C iota type (Homo sapiens) (UniProt P41743).
T1 sequence (whole entry): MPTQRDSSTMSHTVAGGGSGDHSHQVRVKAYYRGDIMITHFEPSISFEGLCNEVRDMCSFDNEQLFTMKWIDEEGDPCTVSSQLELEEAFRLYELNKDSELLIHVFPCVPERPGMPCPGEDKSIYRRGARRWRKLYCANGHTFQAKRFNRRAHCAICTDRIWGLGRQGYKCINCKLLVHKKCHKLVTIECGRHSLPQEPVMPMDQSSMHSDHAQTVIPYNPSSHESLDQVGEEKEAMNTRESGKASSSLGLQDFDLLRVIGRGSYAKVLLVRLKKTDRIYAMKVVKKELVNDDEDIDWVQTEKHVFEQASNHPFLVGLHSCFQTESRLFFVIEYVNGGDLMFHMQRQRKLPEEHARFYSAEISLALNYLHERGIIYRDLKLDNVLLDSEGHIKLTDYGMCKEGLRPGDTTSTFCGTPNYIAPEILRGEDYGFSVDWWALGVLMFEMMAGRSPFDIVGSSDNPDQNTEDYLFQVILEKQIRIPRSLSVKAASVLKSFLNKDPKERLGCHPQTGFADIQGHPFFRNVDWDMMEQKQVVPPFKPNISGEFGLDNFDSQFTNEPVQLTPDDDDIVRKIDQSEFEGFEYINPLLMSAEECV
As to conditions: at 0.1 µM.

The target of assay [3] is T1, Protein kinase C iota type (Homo sapiens). To be noted: at 1 µM.
The target of assay [4] is Protein kinase C theta type (Homo sapiens) (UniProt Q04759). To be noted: at 0.1 µM.
The target is the same in assay [5]. To be noted: at 1 µM.
Assay [6] has as its target Protein kinase C beta type (Homo sapiens) (UniProt P05771). To be noted: at 0.1 µM.
The target is the same in assay [7]. To be noted: at 1 µM.
Assay [8] addresses T2, Serine/threonine-protein kinase D1 (Homo sapiens) (UniProt Q15139).
T2 sequence (whole entry): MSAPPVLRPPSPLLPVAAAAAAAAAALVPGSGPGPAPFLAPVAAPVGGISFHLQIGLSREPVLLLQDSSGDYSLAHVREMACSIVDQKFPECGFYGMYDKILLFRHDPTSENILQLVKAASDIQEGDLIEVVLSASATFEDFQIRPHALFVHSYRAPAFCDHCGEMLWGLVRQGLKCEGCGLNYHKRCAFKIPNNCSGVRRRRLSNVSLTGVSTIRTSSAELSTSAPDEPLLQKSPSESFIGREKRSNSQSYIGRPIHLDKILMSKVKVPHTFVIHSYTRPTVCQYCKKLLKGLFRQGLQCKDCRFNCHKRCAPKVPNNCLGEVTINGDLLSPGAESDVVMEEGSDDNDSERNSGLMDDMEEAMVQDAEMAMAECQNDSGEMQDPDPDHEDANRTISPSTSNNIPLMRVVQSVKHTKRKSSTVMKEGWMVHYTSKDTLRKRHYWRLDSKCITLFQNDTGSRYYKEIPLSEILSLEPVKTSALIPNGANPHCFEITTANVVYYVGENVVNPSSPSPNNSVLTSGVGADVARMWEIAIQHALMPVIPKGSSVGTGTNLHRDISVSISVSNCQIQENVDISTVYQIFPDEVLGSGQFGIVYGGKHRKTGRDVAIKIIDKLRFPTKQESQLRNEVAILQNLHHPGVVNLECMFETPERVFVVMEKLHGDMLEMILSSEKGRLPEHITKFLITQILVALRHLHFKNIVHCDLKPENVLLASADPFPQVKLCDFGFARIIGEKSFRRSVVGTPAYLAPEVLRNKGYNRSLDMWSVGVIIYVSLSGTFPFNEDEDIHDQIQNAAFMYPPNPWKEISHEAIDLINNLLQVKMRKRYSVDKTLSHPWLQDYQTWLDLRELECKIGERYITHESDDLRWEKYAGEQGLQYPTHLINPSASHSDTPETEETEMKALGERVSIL
As to conditions: at 0.1 µM.

Assay [9] addresses T2, Serine/threonine-protein kinase D1 (Homo sapiens). To be noted: at 1 µM.
In assay [10] the target is T3, Serine/threonine-protein kinase D2 (Homo sapiens) (UniProt Q9BZL6).
T3 sequence (whole entry): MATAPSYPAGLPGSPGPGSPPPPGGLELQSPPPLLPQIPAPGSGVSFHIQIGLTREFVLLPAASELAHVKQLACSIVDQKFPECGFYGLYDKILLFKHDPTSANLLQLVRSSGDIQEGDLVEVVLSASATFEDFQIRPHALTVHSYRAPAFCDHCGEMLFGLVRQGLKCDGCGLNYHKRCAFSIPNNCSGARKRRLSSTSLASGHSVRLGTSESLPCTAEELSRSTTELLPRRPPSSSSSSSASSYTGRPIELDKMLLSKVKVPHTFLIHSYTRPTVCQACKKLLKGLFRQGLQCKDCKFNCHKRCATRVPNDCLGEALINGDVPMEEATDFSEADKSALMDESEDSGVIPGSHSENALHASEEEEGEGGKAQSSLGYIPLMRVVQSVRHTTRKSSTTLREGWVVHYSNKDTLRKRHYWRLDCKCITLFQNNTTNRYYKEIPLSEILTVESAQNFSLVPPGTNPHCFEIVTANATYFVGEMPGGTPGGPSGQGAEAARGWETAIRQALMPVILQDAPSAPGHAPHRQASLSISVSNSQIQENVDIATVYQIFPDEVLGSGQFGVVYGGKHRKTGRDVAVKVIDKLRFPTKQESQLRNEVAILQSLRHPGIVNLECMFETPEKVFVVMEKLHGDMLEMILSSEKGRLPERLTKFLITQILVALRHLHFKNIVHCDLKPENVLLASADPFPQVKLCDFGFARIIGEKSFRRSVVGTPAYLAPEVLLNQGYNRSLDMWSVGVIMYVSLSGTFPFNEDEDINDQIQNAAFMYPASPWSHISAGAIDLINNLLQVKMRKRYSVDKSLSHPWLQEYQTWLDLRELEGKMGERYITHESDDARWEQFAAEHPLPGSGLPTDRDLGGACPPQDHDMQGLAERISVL
To be noted: at 0.1 µM.

The target of assay [11] is T3, Serine/threonine-protein kinase D2 (Homo sapiens). As to conditions: at 1 µM.
Assay [12] addresses T4, Serine/threonine-protein kinase D3 (Homo sapiens) (UniProt O94806).
T4 sequence (whole entry): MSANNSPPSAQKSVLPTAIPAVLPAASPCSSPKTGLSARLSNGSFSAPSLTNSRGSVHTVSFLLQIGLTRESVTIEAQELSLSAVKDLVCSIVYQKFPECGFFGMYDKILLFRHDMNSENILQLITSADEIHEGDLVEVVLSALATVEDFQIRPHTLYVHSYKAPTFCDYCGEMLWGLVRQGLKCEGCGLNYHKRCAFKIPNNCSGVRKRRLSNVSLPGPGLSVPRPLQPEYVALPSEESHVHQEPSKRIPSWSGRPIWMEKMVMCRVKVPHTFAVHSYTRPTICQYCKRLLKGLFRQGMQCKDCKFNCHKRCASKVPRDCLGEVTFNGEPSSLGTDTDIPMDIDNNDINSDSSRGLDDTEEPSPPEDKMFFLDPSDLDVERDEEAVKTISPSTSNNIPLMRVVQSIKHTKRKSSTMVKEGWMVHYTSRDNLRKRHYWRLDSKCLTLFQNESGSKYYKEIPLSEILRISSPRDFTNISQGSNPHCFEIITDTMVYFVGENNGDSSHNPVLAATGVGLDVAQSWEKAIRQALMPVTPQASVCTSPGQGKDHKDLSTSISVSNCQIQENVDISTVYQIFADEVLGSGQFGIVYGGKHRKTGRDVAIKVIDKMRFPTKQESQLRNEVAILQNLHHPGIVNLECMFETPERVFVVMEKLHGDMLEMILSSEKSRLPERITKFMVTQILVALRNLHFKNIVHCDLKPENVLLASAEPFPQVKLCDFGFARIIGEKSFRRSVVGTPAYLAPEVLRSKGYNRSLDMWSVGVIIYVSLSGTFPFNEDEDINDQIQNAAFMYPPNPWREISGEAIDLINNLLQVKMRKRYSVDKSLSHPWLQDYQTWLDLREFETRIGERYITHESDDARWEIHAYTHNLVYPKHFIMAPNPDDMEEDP
As to conditions: at 0.1 µM.

In assay [13] the target is T4, Serine/threonine-protein kinase D3 (Homo sapiens). To be noted: at 1 µM.
Assay [14] deals with T5, cGMP-dependent protein kinase 1 (Homo sapiens) (UniProt Q13976).
T5 sequence (whole entry): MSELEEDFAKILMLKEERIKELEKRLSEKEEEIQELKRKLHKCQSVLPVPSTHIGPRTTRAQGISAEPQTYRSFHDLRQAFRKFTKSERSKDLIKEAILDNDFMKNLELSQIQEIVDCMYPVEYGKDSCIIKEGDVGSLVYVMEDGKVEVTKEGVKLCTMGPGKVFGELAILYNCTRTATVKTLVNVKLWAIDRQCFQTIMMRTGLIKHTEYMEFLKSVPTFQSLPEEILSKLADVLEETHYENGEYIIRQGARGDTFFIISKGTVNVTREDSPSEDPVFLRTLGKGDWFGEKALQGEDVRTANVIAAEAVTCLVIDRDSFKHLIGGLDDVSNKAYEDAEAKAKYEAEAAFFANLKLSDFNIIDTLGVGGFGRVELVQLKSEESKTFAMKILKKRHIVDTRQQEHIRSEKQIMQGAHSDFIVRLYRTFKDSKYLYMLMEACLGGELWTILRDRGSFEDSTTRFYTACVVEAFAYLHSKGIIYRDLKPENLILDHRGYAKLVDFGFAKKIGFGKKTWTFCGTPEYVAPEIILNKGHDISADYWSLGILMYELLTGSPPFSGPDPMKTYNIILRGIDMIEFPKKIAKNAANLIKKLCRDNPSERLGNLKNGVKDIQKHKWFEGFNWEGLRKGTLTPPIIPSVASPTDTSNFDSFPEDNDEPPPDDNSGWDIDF
As to conditions: at 0.1 µM.

Assay [15] has as its target T5, cGMP-dependent protein kinase 1 (Homo sapiens). As to conditions: at 1 µM.
Assay [16] deals with T6, cGMP-dependent protein kinase 2 (Homo sapiens) (UniProt Q13237).
T6 sequence (whole entry): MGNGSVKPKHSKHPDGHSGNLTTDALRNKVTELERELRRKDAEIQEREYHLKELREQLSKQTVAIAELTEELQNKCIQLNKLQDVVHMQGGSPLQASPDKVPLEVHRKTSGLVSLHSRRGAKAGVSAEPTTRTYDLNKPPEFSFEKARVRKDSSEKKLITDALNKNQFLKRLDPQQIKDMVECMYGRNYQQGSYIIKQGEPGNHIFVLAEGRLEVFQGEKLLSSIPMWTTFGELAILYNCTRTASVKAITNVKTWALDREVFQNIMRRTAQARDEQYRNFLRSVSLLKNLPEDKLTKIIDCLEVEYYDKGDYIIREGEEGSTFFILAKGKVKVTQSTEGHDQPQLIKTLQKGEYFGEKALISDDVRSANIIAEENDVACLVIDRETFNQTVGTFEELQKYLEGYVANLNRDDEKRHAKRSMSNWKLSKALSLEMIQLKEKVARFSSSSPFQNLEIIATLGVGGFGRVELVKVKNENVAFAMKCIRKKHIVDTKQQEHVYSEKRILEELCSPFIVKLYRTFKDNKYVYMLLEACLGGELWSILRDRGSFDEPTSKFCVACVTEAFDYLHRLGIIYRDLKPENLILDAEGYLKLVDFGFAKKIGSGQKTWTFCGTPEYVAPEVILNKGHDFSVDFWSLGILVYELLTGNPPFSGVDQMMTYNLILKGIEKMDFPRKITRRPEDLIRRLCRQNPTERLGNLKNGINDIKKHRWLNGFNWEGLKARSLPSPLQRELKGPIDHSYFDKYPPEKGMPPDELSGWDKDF
To be noted: at 0.1 µM.

Assay [17] addresses T6, cGMP-dependent protein kinase 2 (Homo sapiens). As to conditions: at 1 µM.
The target in assay [18] is T7, cAMP-dependent protein kinase catalytic subunit PRKX (Homo sapiens) (UniProt P51817).
T7 sequence (whole entry): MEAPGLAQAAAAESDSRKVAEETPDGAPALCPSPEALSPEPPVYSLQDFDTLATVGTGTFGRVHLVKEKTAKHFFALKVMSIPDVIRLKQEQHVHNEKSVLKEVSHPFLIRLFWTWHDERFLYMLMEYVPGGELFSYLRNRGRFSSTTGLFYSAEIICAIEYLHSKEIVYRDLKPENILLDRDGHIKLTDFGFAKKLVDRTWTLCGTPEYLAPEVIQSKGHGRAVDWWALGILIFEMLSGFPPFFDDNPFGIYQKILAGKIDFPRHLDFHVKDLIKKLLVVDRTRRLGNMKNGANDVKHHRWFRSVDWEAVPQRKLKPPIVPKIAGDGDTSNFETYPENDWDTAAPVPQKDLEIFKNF
As to conditions: at 0.1 µM.

The target in assay [19] is T7, cAMP-dependent protein kinase catalytic subunit PRKX (Homo sapiens). As to conditions: at 1 µM.
In assay [20] the target is Rho-associated protein kinase 1 (Homo sapiens) (UniProt Q13464). To be noted: at 0.1 µM.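 Note: values are mean percent inhibition of ROCK1.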
Rho-associated protein kinase 1 (Homo sapiens), sequence (Q13464 2-1354 limits assumed): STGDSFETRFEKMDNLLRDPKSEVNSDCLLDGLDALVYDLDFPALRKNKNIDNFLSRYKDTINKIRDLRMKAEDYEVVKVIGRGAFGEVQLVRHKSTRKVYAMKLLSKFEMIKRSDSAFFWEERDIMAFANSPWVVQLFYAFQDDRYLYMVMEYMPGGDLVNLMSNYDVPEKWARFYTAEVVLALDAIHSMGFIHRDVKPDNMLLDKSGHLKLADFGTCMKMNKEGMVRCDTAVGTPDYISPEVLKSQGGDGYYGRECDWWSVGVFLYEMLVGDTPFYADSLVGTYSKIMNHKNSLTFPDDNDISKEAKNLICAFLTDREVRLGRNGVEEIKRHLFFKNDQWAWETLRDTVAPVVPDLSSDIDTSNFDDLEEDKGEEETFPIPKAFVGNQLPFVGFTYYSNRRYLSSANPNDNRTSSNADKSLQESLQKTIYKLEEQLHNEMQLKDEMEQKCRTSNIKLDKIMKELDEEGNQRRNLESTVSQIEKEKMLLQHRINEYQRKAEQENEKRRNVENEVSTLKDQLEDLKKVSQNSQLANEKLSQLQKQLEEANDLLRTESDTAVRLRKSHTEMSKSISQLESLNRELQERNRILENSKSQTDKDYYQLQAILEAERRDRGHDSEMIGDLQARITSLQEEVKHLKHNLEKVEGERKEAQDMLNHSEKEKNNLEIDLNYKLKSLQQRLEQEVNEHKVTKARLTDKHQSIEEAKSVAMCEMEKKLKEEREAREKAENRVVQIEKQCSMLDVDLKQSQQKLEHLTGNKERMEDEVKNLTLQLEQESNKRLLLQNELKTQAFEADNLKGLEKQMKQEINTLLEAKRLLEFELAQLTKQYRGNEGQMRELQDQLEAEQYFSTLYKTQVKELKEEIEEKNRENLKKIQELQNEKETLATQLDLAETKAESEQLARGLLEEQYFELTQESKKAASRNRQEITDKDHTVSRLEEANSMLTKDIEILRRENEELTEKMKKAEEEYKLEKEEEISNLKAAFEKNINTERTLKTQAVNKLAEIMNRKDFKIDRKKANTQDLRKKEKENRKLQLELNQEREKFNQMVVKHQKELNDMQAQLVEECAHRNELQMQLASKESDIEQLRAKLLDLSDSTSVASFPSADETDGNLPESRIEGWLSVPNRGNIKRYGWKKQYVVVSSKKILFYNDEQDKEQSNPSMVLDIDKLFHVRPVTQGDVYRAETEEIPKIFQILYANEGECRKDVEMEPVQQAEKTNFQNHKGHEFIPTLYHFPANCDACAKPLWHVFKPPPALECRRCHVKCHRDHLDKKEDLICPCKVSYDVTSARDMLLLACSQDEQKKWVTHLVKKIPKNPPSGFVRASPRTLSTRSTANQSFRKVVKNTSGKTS

Protein kinase C theta type (Homo sapiens), sequence (Q04759 whole entry, looked up): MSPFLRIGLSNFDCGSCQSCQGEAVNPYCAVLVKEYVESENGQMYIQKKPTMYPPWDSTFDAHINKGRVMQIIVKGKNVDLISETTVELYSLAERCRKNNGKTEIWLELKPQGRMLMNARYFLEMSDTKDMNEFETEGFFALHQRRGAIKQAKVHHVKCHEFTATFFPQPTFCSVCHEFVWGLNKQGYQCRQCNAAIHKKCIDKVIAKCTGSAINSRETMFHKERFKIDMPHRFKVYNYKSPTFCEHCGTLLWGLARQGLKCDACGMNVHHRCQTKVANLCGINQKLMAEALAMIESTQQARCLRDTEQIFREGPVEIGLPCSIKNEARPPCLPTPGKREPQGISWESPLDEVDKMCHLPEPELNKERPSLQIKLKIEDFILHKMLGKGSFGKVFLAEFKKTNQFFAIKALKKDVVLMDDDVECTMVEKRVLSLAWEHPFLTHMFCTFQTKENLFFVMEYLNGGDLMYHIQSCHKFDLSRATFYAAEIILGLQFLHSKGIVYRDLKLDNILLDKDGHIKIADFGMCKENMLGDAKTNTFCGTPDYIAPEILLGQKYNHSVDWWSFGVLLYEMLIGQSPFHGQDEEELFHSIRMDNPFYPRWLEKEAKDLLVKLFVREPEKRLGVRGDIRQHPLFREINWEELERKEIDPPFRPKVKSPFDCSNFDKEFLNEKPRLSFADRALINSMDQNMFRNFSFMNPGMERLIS
Protein kinase C beta type (Homo sapiens), sequence (P05771 2-671 limits assumed): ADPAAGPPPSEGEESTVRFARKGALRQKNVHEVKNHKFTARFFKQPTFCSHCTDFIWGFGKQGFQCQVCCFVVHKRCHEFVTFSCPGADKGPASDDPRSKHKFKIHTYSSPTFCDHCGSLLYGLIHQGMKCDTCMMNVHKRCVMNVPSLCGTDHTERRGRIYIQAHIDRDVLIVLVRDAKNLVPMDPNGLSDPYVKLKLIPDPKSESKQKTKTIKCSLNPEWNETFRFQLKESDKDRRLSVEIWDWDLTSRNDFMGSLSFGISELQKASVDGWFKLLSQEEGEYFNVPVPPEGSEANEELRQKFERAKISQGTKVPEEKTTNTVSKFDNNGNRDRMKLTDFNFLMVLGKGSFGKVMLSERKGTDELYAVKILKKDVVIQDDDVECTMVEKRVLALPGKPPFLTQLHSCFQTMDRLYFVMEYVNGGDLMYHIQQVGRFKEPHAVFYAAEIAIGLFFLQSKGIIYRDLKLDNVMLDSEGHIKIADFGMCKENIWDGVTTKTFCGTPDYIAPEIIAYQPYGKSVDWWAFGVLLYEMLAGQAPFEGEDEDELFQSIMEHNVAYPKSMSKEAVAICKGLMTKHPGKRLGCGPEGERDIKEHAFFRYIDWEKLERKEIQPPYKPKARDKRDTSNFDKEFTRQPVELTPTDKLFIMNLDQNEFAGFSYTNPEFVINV

By inhibition is commonly meant the drop in the measured response relative to a control, in per cent. With `Cc1nnc(-c2ccc(C)c(-c3ccc(C(=O)NCc4ccc(Cl)cc4)cc3)c2)o1`, the inhibition in assay [1] came out at 3.88%; in [2] it was 2.2%; in [3], 0.35%; in assay [4] it was 1.83%; in [5] it was 3.97%; in assay [6] it was 1.36%. Moreover, the inhibition was 3.21% in assay [7]; 1% in [8]; 0.36% in assay [9]; 0.28% in assay [10]; -0.8% in assay [11]; 2.09% in [12]. For the same compound, the inhibition was -0.1% in [13]; 2.07% in [14]; 5.32% in assay [15]; 3.25% in assay [16]; 3.86% in assay [17]; 2.66% in [18]. For the same compound, the inhibition in assay [19] is 5.13%; in assay [20], 1.51%.

Turning to `CCS(=O)(=O)c1ccc(OC)c(Nc2ncc(-c3ccccc3Cl)o2)c1`, the inhibition was 5.15% in [1]; 0.15% in assay [2]; -1.52% in assay [3]; -0.01% in assay [4]; 2.29% in [5]; -0.13% in assay [6]. Also, the inhibition came to 2.01% in assay [7]; 1.52% in assay [8]; 1.41% in [9]; 1.21% in assay [10]; 1.98% in assay [11]; 0.34% in assay [12]. Also, the inhibition came out at 0.32% in assay [13]; 1.27% in assay [14]; 3.79% in assay [15]; 0.72% in assay [16]; 2.95% in assay [17]; 0.64% in [18]. For the same compound, the inhibition was 0.38% in [19] and -0.11% in assay [20].
